Assay in all cases: PBM binding z-score (relative to random genomic background probes); higher = stronger binding; sequences stand for … in GC…GCGATTGACAGCGTAGAATGAAGG
Experiment [1] concerns FXR:RXRa (NR concentration 270 nM, RXRa partner concentration 90 nM). In a few lines:
(§1)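 Ligand-free nuclear receptor dimers were applied to custom Agilent 4×180K protein-binding microarrays whose double-stranded probes carried direct-repeat seeds, single-nucleotide variants, half-site ablations and random human genomic background sequences in 34-nt variable regions. Incubation lasted 1 h. Binding z-scores were computed against the random background probes from regression-normalized fluorescence.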

In experiment [2] the test system is LXRa:RXRa (NR concentration 270 nM, RXRa partner concentration 90 nM). In a few lines: as §1
Experiment [3] deals with LXRa homodimer (NR concentration 270 nM). In a few lines: as §1
The test system of experiment [4] is LXRb:RXRa (NR concentration 270 nM, RXRa partner concentration 90 nM). In a few lines: as §1
The test system of experiment [5] is LXRb homodimer (NR concentration 270 nM). In a few lines: as §1
For experiment [6], the system named is PPARa:RXRa (NR concentration 270 nM, RXRa partner concentration 90 nM). In a few lines:
as §1

For experiment [7], the system named is PPARg:RXRa (NR concentration 180 nM, RXRa partner concentration 90 nM). In a few lines:
as §1

Experiment [8] relates to PPARg:RXRa 270nM:90nM, anti-RXR (NR concentration 270 nM, RXRa partner concentration 90 nM). In a few lines: as §1
In experiment [9] the test system is PPARg:RXRa 30nM:10nM, anti-RXR (NR concentration 30 nM, RXRa partner concentration 10 nM). In a few lines: as §1
The subject of experiment [10] is PPARg:RXRa 90nM:30nM, anti-RXR (NR concentration 90 nM, RXRa partner concentration 30 nM). In a few lines: as §1
Experiment [11] deals with PPARg:RXRa DBDmut IVT, anti-RXR (DBD mutation: RXRa K156A/R161A, NR concentration 270 nM, RXRa partner concentration 90 nM). In a few lines: as §1
For experiment [12], the system named is PPARg:RXRa IVT, anti-PPARg (NR concentration 270 nM, RXRa partner concentration 90 nM). In a few lines: as §1
In experiment [13] the test system is PPARg DBDmut:RXRa IVT, anti-PPARg (DBD mutation: PPARg1 K132A/R137A, NR concentration 270 nM, RXRa partner concentration 90 nM). In a few lines: as §1
In experiment [14] the test system is PPARg DBDmut IVT, anti-PPARg (DBD mutation: PPARg1 K132A/R137A, NR concentration 270 nM). In a few lines:
as §1

Experiment [15] deals with PPARg homodimer (NR concentration 180 nM). In a few lines:
as §1

Experiment [16] concerns PXR:RXRa (NR concentration 270 nM, RXRa partner concentration 90 nM). In a few lines:
as §1

Experiment [17] deals with PXR homodimer (NR concentration 270 nM). In a few lines:
as §1

The test system of experiment [18] is RARa:RXR (NR concentration 270 nM, RXRa partner concentration 90 nM). In a few lines: as §1
Experiment [19] has as its system RARa homodimer (NR concentration 270 nM). In a few lines: as §1
The test system of experiment [20] is RARb:RXRa (NR concentration 270 nM, RXRa partner concentration 90 nM). In a few lines: as §1

For six sequences, PBM binding z-score results are on record in the supplement of paper PMC6555819.

TCTTGTAGATCAAGAAGGTTAAGAAAGCCTGAGT: the PBM binding z-score in [1] is 0.542; in experiment [2], 0.704; in experiment [3], -0.24; in experiment [4], 0.833; in experiment [5], -0.584; in experiment [6], 1.44. The PBM binding z-score in [7] is -0.11; in experiment [8], 1.65; in [9], 2.96; in experiment [10] it was 2.31; in experiment [11], 1.65; in [12], 0.53. The PBM binding z-score in experiment [13] was -0.357; in experiment [14], 0.523; in experiment [15], 0.323; in experiment [16], 0.858; in [17], 0.332; in experiment [18], 0.941. Moreover, the PBM binding z-score in experiment [19] worked out at 0.353; in [20], 0.732.

With CCGACTGGGGCAGAAAAGTTACCATACCATCCGG, the PBM binding z-score in experiment [1] was -0.281; in experiment [2], -0.694; in [3], -0.371; in experiment [4], -0.55; in experiment [5], -1.1; in experiment [6], -0.413. Moreover, the PBM binding z-score is 0.56 in [7]; -0.294 in experiment [8]; -0.571 in experiment [9]; -0.517 in [10]; 1.36 in experiment [11]; 0.746 in experiment [12]. The PBM binding z-score was -1.85 in experiment [13]; -1.61 in experiment [14]; 0.0393 in experiment [15]; -0.593 in experiment [16]; -0.395 in [17]; -0.848 in experiment [18]. Further, the PBM binding z-score in [19] is 0.0243; in [20], -0.0999.

Turning to GCGACTGGGGCATCAGCAGGTTACCATCACTTAA, the PBM binding z-score in [1] is -0.298; in experiment [2] it was -0.121; in [3] it was -0.321; in experiment [4], 0.504; in experiment [5] it was -0.992; in experiment [6], 0.811. For the same sequence, the PBM binding z-score in experiment [7] was 0.679; in experiment [8], 0.547; in [9] it was -0.615; in [10], -0.341; in experiment [11] it was 4.02; in [12] it was 3.08. The PBM binding z-score was -0.268 in [13]; -0.441 in [14]; 0.406 in [15]; -0.239 in experiment [16]; -0.641 in experiment [17]; 0.272 in [18]. Also, the PBM binding z-score was -0.548 in experiment [19] and 0.891 in experiment [20].

As for TCATATAGGTAAATACTAGGTGAAAGTCCGATCT, the PBM binding z-score was 1.19 in [1]; 1.08 in [2]; 0.534 in [3]; 0.889 in experiment [4]; 0.276 in experiment [5]; 2.16 in experiment [6]. Moreover, the PBM binding z-score in [7] amounted to 2.46; in [8], 3.26; in experiment [9] it was 4.4; in experiment [10], 3.92; in [11], 4.28; in experiment [12] it was 4.37. In addition, the PBM binding z-score in [13] is 1.5; in experiment [14] it was 1.37; in experiment [15] it was 1.15; in experiment [16], 0.747; in [17], 0.389; in experiment [18] it was 1.15. The values for the PBM binding z-score in [19] and in experiment [20] were 1.65 and 0.482, respectively.

Consider TCTAGTTGGTCAAAGCTCACACACTCGAAATGCG, for which the PBM binding z-score is 0.576 in experiment [1]; 0.551 in experiment [2]; 0.233 in [3]; 0.661 in experiment [4]; 0.421 in [5]; 1.58 in [6]. The PBM binding z-score in experiment [7] is 2.21; in [8], 4.31; in experiment [9] it was 3.89; in experiment [10], 4.23; in experiment [11], 2.36; in [12], 1.86. Besides, the PBM binding z-score in experiment [13] was 0.492; in experiment [14], 0.777; in experiment [15], 1.1; in experiment [16], 0.532; in experiment [17], -0.0371; in experiment [18], 0.758. The results for the PBM binding z-score in experiment [19] and in experiment [20] were 0.56 and 1.01, respectively.

As for CGTCCAAGGTCATCGGAGGTCAGTGAAGACAGAT, the PBM binding z-score was determined as 8.01 in [1]; 7.87 in experiment [2]; 5.77 in experiment [3]; 6.23 in [4]; 1.29 in experiment [5]; 5.95 in [6]. The PBM binding z-score was determined as 5.99 in [7]; 5.91 in experiment [8]; 2.4 in experiment [9]; 4.7 in experiment [10]; 3.14 in experiment [11]; 4.14 in [12]. Further, the PBM binding z-score in experiment [13] came to 0.99; in experiment [14] it was 1.08; in [15], 6.99; in experiment [16] it was 7.33; in experiment [17], 7.36; in experiment [18], 6.63. Moreover, the PBM binding z-score in [19] came out at 3.02; in [20], 5.5.
